Source: PubChem
In the library only some 9.9% were active in any assay of this set; here they are far more common.
HPGD block = inhibitors of human 15-hydroxyprostaglandin dehydrogenase (HPGD). P15428. purified HPGD, NADH fluorescence kinetic, PGE2 substrate. Potency, µM, for the others: at the highest dose activity change, negative = inhibition, hits mostly inhibitors. 150,000 compounds, 4.3% hits. AID 894
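20 nM HPGD preincubated 15 min at room temperature with compound in 50 mM Tris-HCl pH 8, 0.01% Tween 20. Started with 1 mM NAD+ and 30 uM prostaglandin E2; NADH fluorescence (360/450 nm) read 5 times over 30-s intervals, last minus first.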
ALDH1A1 block = ALDH1A1 (human) enzyme inhibition. P00352. Purified ALDH1A1, NADH fluorescence, propionaldehyde substrate. Potency, µM (series often up to 75.3 µM), for the others: top-dose activity, negative = inhibition, usual class: inhibitors. 220,000 compounds, 7.3% hits. AID 1030;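 further: plate controls were no enzyme wells and a reference inhibitor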
Target sequence (P00352 whole entry, looked up): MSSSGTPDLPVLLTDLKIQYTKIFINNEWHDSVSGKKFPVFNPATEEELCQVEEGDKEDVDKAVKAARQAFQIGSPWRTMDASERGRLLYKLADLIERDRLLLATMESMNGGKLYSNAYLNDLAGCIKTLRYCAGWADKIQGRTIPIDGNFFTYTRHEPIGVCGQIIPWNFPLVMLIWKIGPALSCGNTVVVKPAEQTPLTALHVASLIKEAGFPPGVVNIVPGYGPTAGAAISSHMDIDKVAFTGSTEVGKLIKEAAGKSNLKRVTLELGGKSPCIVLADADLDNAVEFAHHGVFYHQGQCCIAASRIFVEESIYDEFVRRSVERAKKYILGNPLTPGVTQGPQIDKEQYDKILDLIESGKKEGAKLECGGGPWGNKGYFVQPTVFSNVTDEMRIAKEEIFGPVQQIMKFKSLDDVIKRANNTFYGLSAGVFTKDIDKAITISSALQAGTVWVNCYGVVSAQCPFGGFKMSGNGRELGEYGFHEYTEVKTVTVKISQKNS
KDM4E inh = blocks human JMJD2E demethylase activity; 230,000 compounds, 1.6% hits; Potency, µM (highest dose often 57.1 µM), for the others: top-dose activity change, negative = inhibition, most hits filed as inhibitors; B2RXH2; AID 2147; JMJD2E catalytic domain, FDH-coupled NADH fluorescence (FDH is formaldehyde dehydrogenase);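 further: 0% = wells with enzyme and -100% = buffer wells without enzyme; nearly all actives have a fitted effect of over 50% in size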
Tau FP inhib = inhibitors of human tau fibril formation. K18 P301L tau heparin fibrillization, Alexa594 FP, 6 h. P10636. 280,000 compounds, 0.39% hits. AID 1468. Potency, µM (highest dose often 57.7 µM), without a hit: at the highest dose activity, negative = inhibition, actives largely listed as inhibitors; active means well fitted curve in the direction sought with a large enough effect; inconclusive means small, poorly fitted or top-dose-only effect, or another doubt; inactive means no such curve, though single readings can be large; an effect the other way counts as inactive or inconclusive; further: nearly all actives have a fitted effect of over 55% in size
Target sequence (P10636 561-689 P618L limits assumed): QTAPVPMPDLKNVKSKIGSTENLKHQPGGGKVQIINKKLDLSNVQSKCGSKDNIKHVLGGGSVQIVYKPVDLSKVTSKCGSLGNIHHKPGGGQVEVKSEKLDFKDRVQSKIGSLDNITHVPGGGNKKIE
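Compound effects on tau fibrillization are measured by Alexa 594 fluorescence polarization (ex 555, em 632 nm). K18 P301L tau is used at 15 uM with 0.24 uM labeled tracer, and 20 uM heparin induces aggregation over 6 hr at 37 C.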
Tau fibril ThT = inhibitors of human tau fibril formation, thioflavin T binding; P10636; recombinant tau K18 P301L, heparin-induced fibrillization, ThT fluorescence; Potency, µM (titrated, usually from 57.4 µM), for inactives: at the top dose activity, negative = inhibition, usual class: inhibitors; 270,000 compounds, 2.1% hits; AID 1460; active means well fitted curve in the direction sought with a large enough effect; inconclusive means small, poorly fitted or top-dose-only effect, or another doubt; inactive means no such curve, though single readings can be large; an effect the other way counts as inactive or inconclusive; further: nearly all actives have a fitted effect of over 55% in size
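K18 P301L tau (15 uM + 0.24 uM Alexa 594-tagged), heparin 20 uM, NaOAc pH 7, 6 h 37 C; ThT 30 uM, 1 h RT, ex 450/em 510 nm.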
Tau fluor counter = counter-screen for tau fibril formation inhibitors; tau K18 P301L Alexa594 fluorescence, heparin fibrillization; Potency, µM (doses to about 57.7 µM), without a hit: at the top dose activity change, negative = decrease; 280,000 compounds, 0.93% hits; active means well fitted curve in the direction sought with a large enough effect; inconclusive means small, poorly fitted or top-dose-only effect, or another doubt; inactive means no such curve, though single readings can be large; an effect the other way counts as inactive or inconclusive; further: nearly all actives have a fitted effect of over 55% in size
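Human tau K18 P301L (15 uM unlabeled, 0.24 uM Alexa 594-labeled) in 100 mM sodium acetate pH 7 with 20 uM heparin, 6 hr at 37 C. ThT 30 uM added, 1 hr ambient; Alexa 594 FP and total fluorescence read at 555/632 nm.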
* hit, by the source's call; ? = inconclusive; . = no result given; ! = not active in a repeat; [ ] = remark or other dose. Unless noted, the call rests on the fitted dose curve; in most records, active means well fitted inhibition curve with a large enough effect (not every such curve was filed as active); inconclusive means small, poorly fitted or top-dose-only effect, or another doubt; inactive means no such curve, though single readings can be large or run the other way. Unless noted, on the % scale 0 is the no-effect control and ±100 the full control effect; potency means the concentration at half of the fitted maximal effect.

SMILES	HPGD block	ALDH1A1 block	KDM4E inh	Tau FP inhib	Tau fibril ThT	Tau fluor counter
COc1ccc(/C=C/C(=O)Nc2ccc3nc4c(c(Nc5ccc(OC)c(OC)c5)c3c2)CCCC4)cc1	.	.	.	-4%	25µM*	16µM*[quencher]
CCOc1ccccc1NC(=O)CCCn1cc([N+](=O)[O-])cn1	.	?	-5%	-3%	1%	7%
CC1=CN2C(=N)/C(=C/c3ccc(Sc4ccc(Cl)cc4)o3)C(=O)N=C2S1	-18%	?	1%	-9%	13µM*	?
CCC(/C=C1\Sc2ccc(OC)cc2N1CCO)=C\c1sc2ccc(OC)cc2[n+]1CCO	1%	?	2%	-13%	1.1µM*	0.4µM*[fluorescent]
CC(C)(C)NC(=O)[C@@H]1CC[C@@H]2[C@@H]3CC[C@@H]4NC(=O)C=C[C@@]4(C)[C@H]3CC[C@]21C	-5%	-15%[20.9 µM]	5%[25.5 µM]	.	.	.
O=C(CCCN1C(=O)/C(=C\c2ccccc2)SC1=S)Nc1ccc(O)cc1	.	?	-15%	14%	?	14µM*[quencher]
CCCCCCCC/C=C\CCCCCCCC(=O)NCCc1ccc(O)c(O)c1	?	2%	20µM*!	?	?	14µM*![quencher]
COc1cccc(CNC(=O)CCC2CCCN(C(=O)Cc3ccccc3F)C2)c1 (stereo not given)	.	11µM*	12%	5%	2%	6%
COc1ccc(-n2c(C)cc(C(=O)CCl)c2C)cc1	.	0.32µM*	-5%	17%	?	2%
Cc1cc(C=C2C(=O)c3ccccc3C2=O)c(C)n1-c1cccc(C(=O)O)c1	.	10µM*	-2%	-5%	16µM*	-21%
COc1ccc([N+](=O)[O-])c2c1CCN2C(=O)CC[C@H](N)C(=O)O	-5%	10%	-24%	-9%	-17%	-14%
CCC(=O)NC(=S)Nc1ccc(NC(=O)c2ccco2)cc1	.	1%	13%	8%	?	2%
CC(C)(C)C(=O)COc1ccccc1[N+](=O)[O-]	.	20µM*	4%	-5%	-16%	-6%
N#Cc1c(/N=C/C=C/c2ccccc2)sc2c1CCCC2	22µM*	7.9µM*	?	1%	?	-12%
CCOC(=O)c1ccc(NC(=O)/C(C#N)=C/c2ccc(OC)cc2)cc1	.	.	.	6%	?	1%
Cc1ccccc1NC(=S)NNC(=O)c1csc2c1CCC(C)C2 (stereo not given)	-8%	20µM*	6%	10%	-17%	-22%
COc1ccc(CCCc2nnc(SCC(=O)Nc3ccc(F)cc3)o2)cc1C	.	.	.	?	-7%	-12%
CCN(CC)c1ccc2nc3c(=O)n(C)c(=O)n(C)c3nc2c1	.	.	.	?	16µM*	?
CC(=O)NC(NC(C)=O)c1ccc(N(C)C)cc1	-7%	2.2µM*	-18%	2%	-8%	6%
Cc1cc(Cl)ccc1OCC(=O)N(Cc1ccco1)Cc1ccccc1F	.	.	.	-4%	-12%	-14%
CCOc1ccc(N(C)S(=O)(=O)c2ccc3[nH]cc(C(=O)NCC4CCCO4)c(=O)c3c2)cc1 (stereo not given)	14µM*	-19%	0%	?	-6%	?
O=C(CSc1nc2c(c(=O)n1-c1ccc(Br)cc1)SCC2)NCC1CCCO1 (stereo not given)	-15%	?	6%	4%	4%	3%
COCC(=O)Nc1ccc(C(C)C)cc1	18µM*	-2%	-5%	-1%	-10%	-3%
CCc1ccccc1N1CSC2=C(C#N)C(c3ccccc3F)CC(=O)N2C1 (stereo not given)	5.6µM*	2.8µM*	32µM*	?	28µM*	-18%
Cc1nn(CCC(=O)NNC(=S)Nc2cccc(Cl)c2)c(C)c1[N+](=O)[O-]	?	?	?	-3%	-10%	-16%
SMILES	HPGD block	ALDH1A1 block	KDM4E inh	Tau FP inhib	Tau fibril ThT	Tau fluor counter
O=C(CCc1ccccc1)N1CCN(c2ccc([N+](=O)[O-])cc2)CC1	.	2.2µM*	-28%	-1%	?	-16%
Cc1cc2n(n1)CCCN2C(=O)Nc1ccc(C)c(Cl)c1	.	.	.	-2%	6%	0%
CCOc1ccc(C2NC(=O)C(C#N)=C(S)N2c2ccc(OC)cc2)cc1OC (stereo not given)	-29%	20µM*	?	?	?	-22%
N#Cc1c2c(c(-c3ccccc3Cl)[nH]c1=S)CCCC2	.	-5%	9%	0%	-12%	9%
COc1ccc(NC(=O)Nc2c(SC)nsc2SC)cc1	.	-16%	-1%	1%	3%	-8%
CCN(CC)c1ccc(C(NC(C)=O)NC(C)=O)cc1	-15%	14µM*	-14%	-8%	7%	1%
COc1ccc(CC(=O)Nc2c(C(=O)Nc3ccccc3F)oc3ccccc23)cc1	.	.	.	-9%	11%	-10%
Cc1ccc(NC(=O)Cc2ccc(-n3cccc3)cc2)c(C)c1	-3%	-2%	4%	-10%	-2%	0%
Cn1c(C(=O)N2CCC(C(=O)NCCc3ccc(S(N)(=O)=O)cc3)CC2)cc2sccc21	.	.	.	-4%	-13%	-18%
CCOC(=O)c1c(C)nc2cc(C)cc(C)n12	.	3%	-7%	3%	-4%	3%
Cc1cc(N2CCOCC2)ccc1/C=C1\NC(=O)N(CC(=O)Nc2ccccc2C)C1=O	-9%	3%	-2%	8%	-19%	-16%
COc1ccc(CNC(=O)c2cc(=O)[nH]c3ccc(S(=O)(=O)N4CCCC4)cc23)c(OC)c1	.	.	.	1%	4%	-8%
NCCC[C@@H](CC(=O)N[C@@H]1CCCC[C@H]1C(=O)N[C@H](CC(=O)N[C@@H](CCC(=O)O)CC(=O)O)Cc1ccccc1)NC(=O)C[C@H](Cc1c[nH]c2ccccc12)NC(=O)[C@@H]1CNCC[C@H]1N	-5%	-6%	?	-8%	-8%	-6%
COc1ccc(C2=C/C(=C\c3cccc(OC(C)=O)c3)C(=O)O2)cc1	-20%	25µM*	12%	-7%	-16%	-6%
c1ccc2[nH]c(SN3CCOCC3)nc2c1	11µM*	0.79µM*	5%	?	?	-14%
CCC(=O)Nc1ccc2c(c1)C(=O)N(C)C2=O	?	?	?	1%	-5%	-9%
CC(C)CN1CCC2(CC1)CCN(S(=O)(=O)c1ccccc1)CC2	-2%	10%	.	.	.	.
COc1ccc(CCNC(=O)C2(c3cccs3)CCOCC2)cc1	.	.	.	-1%	0%	3%
CCOc1ccc(-n2c(SCC(=O)NCc3ccco3)nc3c(c2=O)SCC3)cc1	-20%	14µM*	-4%	-3%	?	-12%
Cc1cc(-c2ccccc2)c(C#N)c(=S)[nH]1	14µM*	7.9µM*	-3%	1%	-8%	-1%
COC(=O)c1sccc1NC(=O)CSc1ccccc1NS(=O)(=O)c1ccc(Cl)cc1	-16%	13µM*	5%	-3%	-14%	-29%
